This is part of a sample that, as a whole, favours compounds with a hit. Of some 83,000 tested, about 20% had one in any assay.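 Treatment: one concentration, 48 hours, 96-well format. Scoring: percent growth, with anything below 10 considered active.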 Values without a mark were called inactive. Active and inactive are the calls of the source.
Tested on: OVCAR-5 ovarian
Assay: NCI-60 one-dose screen, 48 h (100 = growth as untreated, 0 = no growth, -100 = all killed)
Conditions: 10 µM unless noted

| SMILES | growth |
| --- | --- |
| COc1ccc([C@H]2[C@H](O)C(=O)N2c2cc(OC)c(OC)c(OC)c2)cc1Cl | 30.3% |
| COc1cc2c3c(n(CCCNCC4CC4)c(=O)c2cc1OC)-c1cc2c(cc1C3=O)OCO2 | -66.8% (active) |
| O=C(Cn1cc(CN2C(=O)c3ccc([N+](=O)[O-])cc3C2=O)nn1)Nc1ccccc1Br | 106% |
| COc1ccc(NC(=O)Cn2cc(CN3C(=O)c4ccc([N+](=O)[O-])cc4C3=O)nn2)cc1 | 115% |
| COc1cc2c3c(n(CCCNC4CCCC4)c(=O)c2cc1OC)-c1cc2c(cc1C3=O)OCO2 | -81.3% (active) |
| CS(=O)c1nccc(-c2c(-c3ccc(F)c(OCCc4ccccc4)c3)nc3sccn23)n1 (stereo not drawn) | 111% |
| COc1cc2c3c(n(CCCNC4CCC4)c(=O)c2cc1OC)-c1cc2c(cc1C3=O)OCO2 | -72.4% (active) |
| O=S(=O)(Nc1ccc(-n2cnc3cc(-c4ccc(O)cc4)ccc32)cc1)C1CC1 | 107% |
| N#Cc1ccc(S(=O)(=O)Nc2ccc(-c3cnc(N)[nH]3)cc2)cc1 | 98.9% |
| Cn1cc(-c2nn3cc(-c4cccnc4)nc3s2)c2cc(F)ccc21 | 91.5% |
| COc1ccc2oc3c4[nH]c5ccccc5c4c4c(c3c2c1)C(=O)N(O)C4=O | 109% |
| COc1ccc(/C(C)=C(\c2ccc(Cl)cc2)c2ccc(OCCN)cc2)cc1 | 83.8% |
| COc1ccc2c(c1)c(-c1nn3c(=O)cc(-c4ccccc4)nc3s1)cn2C | 66% |
| Cc1ccccc1/C=C/c1nn2c(-c3ccoc3C)nnc2s1 | 100% |
| Cn1cc(-c2nn3cc(-c4cccnc4)nc3s2)c2ccccc21 | 36.6% |
| COc1ccc(-c2cc(-c3cccc4ccccc34)n3c(n2)nc2ccccc23)cc1OC | 52.2% |
| Cn1c2ccc(Br)cc2c2c3c(c4c5cc(F)ccc5oc4c21)C(=O)N(O)C3=O | 108% |
| O=C(Cn1cc(CN2C(=O)c3ccc([N+](=O)[O-])cc3C2=O)nn1)Nc1ccc(F)cc1Cl | 102% |
| O=C1c2c(c3c4ccc(Br)cc4oc3c3[nH]c4ccccc4c23)C(=O)N1CCO | 69.9% |

| SMILES | growth |
| --- | --- |
| CCOC(=O)CC(=O)CSC1=NC2C(NN1)N(C)C(=O)N2C (stereo not drawn) | 88.6% |
| Cn1c2ccccc2c2c3c(c4c5ccc(Br)cc5oc4c21)C(=O)N(O)C3=O | 110% |
| CCNCCCn1c2c(c3cc(OC)c(OC)cc3c1=O)C(=O)c1cc(OC)cnc1-2 | 46.2% |
| C=CCn1c(SCC(=O)Nc2cccc(C(=O)/C=C/c3cccc([N+](=O)[O-])c3)c2)nc2ccccc2c1=O | 92.5% |
| COc1ccc2c(c1)oc1c3[nH]c4ccccc4c3c3c(c21)C(=O)N(O)C3=O | 110% |
| COc1cc2c3c(n(CCCN4CCC[C@H]4C(N)=O)c(=O)c2cc1OC)-c1cc2c(cc1C3=O)OCO2 | 26.6% |
| C=CCn1c(SCC(=O)Nc2cccc(C(=O)/C=C/c3ccc(Br)cc3)c2)nc2ccccc2c1=O | 96.2% |
| CS(=O)(=O)c1ccc2c(c1)c1c(n2C(=O)c2ccc(Cl)cc2)CCCC1 | 50.3% |
| COc1ccc([C@H]2[C@H](O)C(=O)N2c2cc(OC)c(OC)c(OC)c2)cc1O | 30.1% |
| Cc1occc1-c1nc2s/c(=C\c3cn(-c4ccccc4)nc3-c3ccccc3)c(=O)n2n1 | 99.5% |
| COc1cc2c3c(n(CCCNC4CCCCC4)c(=O)c2cc1OC)-c1cc2c(cc1C3=O)OCO2 | -86.4% (active) |
| COc1ccc(-c2no[n+]([O-])c2Nc2ccccc2Br)cc1 | 108% |
| C/C(Cc1ccc(Cl)cc1)=C(/c1ccccc1)c1ccc(OCCN)cc1 | 97.4% |
| COc1cnc2c(c1)C(=O)c1c-2n(CCCNCC2CC2)c(=O)c2cc(F)ccc12 | -6.47% (active) |
| COc1cnc2c(c1)C(=O)c1c-2n(CCCn2ccnc2)c(=O)c2cc(OC)c(OC)cc12 | -40.7% (active) |
| C=CCn1c(SCC(=O)Nc2cccc(C(=O)/C=C/c3ccccc3)c2)nc2ccccc2c1=O | 101% |
| COc1cc2c3c(n(CCCN4CCCC4)c(=O)c2cc1OC)-c1cc2c(cc1C3=O)OCO2 | -73.1% (active) |
| N#C/C(=C\c1ccc(-c2ccc(F)cc2)o1)C(=O)Nc1ncc(Cc2ccc(Cl)cc2Cl)s1 | 26% |
| Cc1ccc(-c2nnc3sc(C4=Cc5ccccc5OC=C4)nn23)cc1 | 98% |

Reference: PubChem BioAssay (NCI)
